MRP-1 activ – activates MRP-1; H69AR cells + doxorubicin, viability rescue, CellTiter-Glo; viability increase, % at 10 µM; 0.61% of 140,000 active; AID 799;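 active = viability gain under doxorubicin at or above a set limit, the compound median plus 3 SD, cut at about 4.7% in these data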;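 note: MRP-1 overexpressing cells given doxorubicin 25 µM after compound pretreatment; 18-22 h compound pretreatment then 72 h with doxorubicin before readout; 0% = doxorubicin-only wells and 100% = vehicle-treated cells without doxorubicin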
MRP reversal – compounds reversing MRP-mediated drug resistance; 0.04% of 85,000 active; H69AR cells + 2 uM doxorubicin, CellTiter-Glo, 72 h; differential viability (reversal), % at 10 µM;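 active = viability drop by adding the cancer drug above about 55%, with treated viability meeting a 40% cutoff, limit read from the data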;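 note: viability without doxorubicin minus viability with 2 µM doxorubicin for each compound; larger differential means the compound sensitizes cells more to doxorubicin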
CYP2C9 act – activators of human CYP2C9; P11712; 1.4% of 96,000 active; recombinant CYP2C9, luciferin-H conversion, luminescence; hits give high values; factor 1 = untreated enzyme, 0 = blocked; activation factor at 5 µM;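 active = activation factor of 2 or more for CYP2C9 at a 5 µM dose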;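 note: 0 = sulfaphenazole-blocked wells and 1 = vehicle-only wells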
Target sequence (P11712 whole entry, looked up): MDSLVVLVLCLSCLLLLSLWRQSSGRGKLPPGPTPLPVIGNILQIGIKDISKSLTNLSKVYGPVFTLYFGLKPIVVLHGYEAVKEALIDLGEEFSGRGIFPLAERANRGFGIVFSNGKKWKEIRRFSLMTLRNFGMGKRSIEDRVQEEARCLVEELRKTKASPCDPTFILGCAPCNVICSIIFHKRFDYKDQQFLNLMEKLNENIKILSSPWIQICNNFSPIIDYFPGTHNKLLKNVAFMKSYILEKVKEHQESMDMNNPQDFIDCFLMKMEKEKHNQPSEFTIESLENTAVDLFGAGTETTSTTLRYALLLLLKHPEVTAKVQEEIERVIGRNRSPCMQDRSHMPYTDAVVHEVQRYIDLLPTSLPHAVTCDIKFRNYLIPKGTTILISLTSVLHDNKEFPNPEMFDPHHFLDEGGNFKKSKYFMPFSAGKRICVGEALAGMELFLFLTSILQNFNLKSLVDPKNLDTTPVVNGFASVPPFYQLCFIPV
CYP2C9 inhib – human CYP2C9 inhibition | P11712 | CYP2C9 Supersomes, luciferin-H conversion, luminescence | inhibition, % at 5 µM | 20% of 96,000 active;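 active = blocking of liver enzyme CYP2C9 beyond about 50% at 5 µM, limit read from the data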
CYP2C19 inh – human CYP2C19 inhibition. AID 778. inhibition, % at 5 µM. 21% of 96,000 active. CYP2C19 Supersomes, luciferin-H EGE luminescence, 30 min;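 active = CYP2C19 inhibition above a set limit at 5 µM in the primary screen, cut at about 50% in these data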;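 note: plate controls were negative control wells for no effect and 2.5 mM tranylcypromine positive control for full effect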
CYP2C19 activ – cytochrome P450 2C19 (human) activation; recombinant CYP2C19, luciferin-H EGE luminescence; hits give high values; 0 = fully inhibited enzyme, 1 = untreated enzyme; activation factor at 5 µM; 96,000 tested, under 10 active; AID 1025;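 active = activation factor of at least 2 at 5 µM in the primary screen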;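 note: 0 = wells with 2.5 mM tranylcypromine and 1 = vehicle-only wells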
Starred values were filed as active, the others as inactive; x = no result shown. In the library only some 21% were active in any assay of this set; here they are far more common.

SMILES	MRP-1 activ	MRP reversal	CYP2C9 act	CYP2C9 inhib	CYP2C19 inh	CYP2C19 activ
Cc1cccc(N2CCN(C(=O)/C=C/c3cccs3)CC2)c1C	1.5	x	x	x	x	x
O=C(Nc1cccc(O)c1)C(Cc1ccccc1)N1C(=O)c2cccc3cccc(c23)C1=O (stereo not given)	-3.3	x	x	x	x	x
Cc1cc(NC(=O)NC2CCCN2S(=O)(=O)c2ccc(Cl)cc2)no1 (stereo not given)	0.3	23.2	0.4	60.5*	80.0*	0.2
CCCCN1C(=O)CC(Nc2ccc(CC)cc2)C1=O (stereo not given)	-0.9	-4.6	0.8	22.4	77.2*	0.2
O=c1[nH]n(Cc2ccccc2)c(=O)c2ccccc12	-1.9	x	0.6	40.8	72.1*	0.3
COc1ccc(-c2noc(COc3ccccc3OC)n2)cc1OC	0.3	16.5	1.7	-73.3	77.5*	0.2
CN(Cc1nc2ccccc2n1C)S(C)(=O)=O	-0.7	-3.7	1	-1.5	6.0	0.9
CC(C)Nc1oc(Cc2cccc3ccccc23)nc1C#N	0.2	2.1	0.4	55.8*	98.9*	0
CCOC(=O)c1cccc(NC(=O)CSc2nnc(-c3cccnc3)n2C)c1	-1.3	7.6	0.6	38.3	22.0	0.8
CCNC(=O)COC(=O)c1csc2c1CCCC2	-1.0	x	x	x	x	x
CC1CCN(C(=O)C2CCC(C)(C(=O)O)C2(C)C)CC1 (stereo not given)	-0.9	x	x	x	x	x
O=c1c2cc3c(cc2[nH]c(=S)n1Cc1ccco1)OCO3	-3.6	-9.3	0.9	11.3	77.6*	0.2
N#CC1=C(N)NC(SCC(=O)Nc2ccccc2)=C(C#N)C12CCCC2	-3.2	x	0.1	94.6*	98.8*	0
O=[N+]([O-])c1ccc(Cl)c(/C=N/N2CCN(Cc3ccccc3Cl)CC2)c1	-0.5	x	2.1*	-107.6	18.9	0.8
O=C(C(Sc1ccccc1)c1ccccc1)N1CCN(c2ccccc2)CC1 (stereo not given)	-3.6	x	x	x	x	x
Cc1nn(CCOc2ccccc2)c(=O)n1-c1c(F)cccc1F	0.7	x	1.5	-52.6	85.3*	0.1
COc1ccccc1N1CCN(C2CCN(C(=O)c3cccc(F)c3)CC2)CC1	-1.4	x	x	x	x	x
Cc1ccc(C(=O)NN(CCC(=O)NC(C)(C)C)C2=NS(=O)(=O)c3ccccc32)cc1	-2.4	x	x	x	x	x
Cc1ccc(CN2CCSc3ccc(C(=O)N4CCN(c5ncccn5)CC4)cc32)cc1	-2.8	-0.6	0.1	92.6*	97.0*	0
O=C1/C(=C\c2ccc(-c3ccccc3[N+](=O)[O-])o2)C(c2ccccc2)=NN1c1ccccc1	-2.3	9.4	x	x	x	x
O=C(C1CC1)N(CCc1ccccc1)Cc1nc2ccccc2c(=O)[nH]1	0.4	-14.7	0.4	58.0*	55.8*	0.4
Cc1ccc(C(=O)Nc2cc3c(oc2=O)CCCC3=O)cc1	0.8	x	0.9	8.9	-1.0	1
Cc1noc(/C=C/N(C)C)c1S(=O)(=O)N1CCCC(C(=O)NCc2ccc(Cl)cc2)C1 (stereo not given)	4.9*	10.6	0.2	77.2*	49.7	0.5
CC(C)CNC(=S)NC(=O)c1ccc(Cl)cc1Cl	-1.4	x	x	x	x	x
Cc1ccc([C@@H]2C3COCC=C3C(C#N)=C(N)C2(C#N)C#N)o1 (stereo not given in full)	-1.5	-1.6	0.5	48.8	68.7*	0.3
SMILES	MRP-1 activ	MRP reversal	CYP2C9 act	CYP2C9 inhib	CYP2C19 inh	CYP2C19 activ
Cc1ccc(-c2nnc(-c3ccc(NC(=O)c4ccco4)cc3)o2)cc1	-1.2	0.3	0.2	79.1*	66.6*	0.3
Cc1ccc(-c2ccc(/C=N/NC(=S)Nc3ccccc3)o2)cc1[N+](=O)[O-]	-2.7	x	0.5	53.2*	65.3*	0.3
COc1ccc(NC2CC(=O)N(c3cccc(C)c3)C2=O)cc1 (stereo not given)	-1.4	8.8	0.9	12.6	59.9*	0.4
O=C(NCc1ccco1)/C(=C/c1cccnc1)NC(=O)c1ccco1	-1.2	x	1.2	-21.8	-8.1	1.1
COc1ccc(CCN2C(=O)c3[nH]nc(-c4ccccc4O)c3C2c2cccc(O)c2)cc1OC (stereo not given)	0.5	12.8	0	98.1*	92.8*	0.1
CC(C)Cn1cnc2c(c1=O)c1nc3ccccc3nc1n2Cc1ccc2c(c1)OCO2	-2.5	3.0	0.5	50.5*	-1.7	1
COc1ccccc1/C=C/C(=O)NCC(=O)N/N=C/c1cc(Br)ccc1OC	1.4	-10.6	0.5	53.4*	5.7	0.9
COc1ccc(-c2nc(C#N)c(NCc3ccc(F)cc3)o2)cc1OC	1.3	16.2	0.6	39.8	31.7	0.7
Cn1ncc(C#N)c1NC(=O)c1nn2cccnc2c1Cl	-1.2	5.8	1	4.1	-11.4	1.1
CSc1cc(-c2ccc(Cl)cc2)c(C(=O)NC(C)C)s1	-2.4	x	0.7	26.0	69.2*	0.3
O=C(Cc1ccccc1)Nc1nc(-c2cccc([N+](=O)[O-])c2)cs1	-1.8	x	x	x	x	x
CC(=O)Nc1ccc(Sc2ncccc2C(=O)Nc2ccc(F)cc2)cn1	-2.3	x	0.9	13.9	-4.3	1
O=C(COc1ccc2ccccc2c1Br)N1CCN(c2ccccn2)CC1	2.8	-1.2	0.9	9.3	84.3*	0.2
CC(=O)Nc1ccc(S(=O)(=O)N2CCSC2c2ccccc2Cl)cc1 (stereo not given)	0.1	x	1	2.9	11.8	0.9
Cc1ccc(CNC(=O)Cc2cccs2)cc1	0.4	11.6	1	-4.3	89.9*	0.1
O=C(c1cccnc1)N1CCN(Cc2ccc3c(c2)OCO3)CC1	0.0	4.4	1.1	-12.2	40.5	0.6
CCOc1ccc(-c2n[nH]c(C)c2-c2ccccc2OC)c(O)c1	-4.4	-14.2	0.8	20.5	47.3	0.5
CCOC(=O)c1cc(-c2ccc(C)cc2)n(CCC(=O)NCCN(C)C)c1C	-2.7	9.1	1	0.1	14.1	0.9
COc1cc2c(cc1NC(=O)CSc1nnc(COc3ccc(Cl)cc3)n1C)oc1ccccc12	-1.5	-3.1	0.6	41.9	23.3	0.8
O=C(Nc1ccccc1C(=O)NCc1ccccc1)c1ccco1	-1.4	-24.9	0.3	73.9*	53.9*	0.5
CC(/C=N/n1cnnc1)=C\c1ccco1	-3.4	15.1	x	x	x	x
COc1ccc(CN(CC2CCCO2)C(=O)CN2C(=O)COc3ccccc32)cc1OC (stereo not given)	-3.7	5.5	x	x	x	x
COc1cc(C(=O)N2CCC(O)(c3ccccc3)CC2)cc(OC)c1OC	-2.5	x	0.2	78.7*	65.7*	0.3
COC(=O)c1ccc(C(=O)OC)c(NC(=O)COC(=O)C2CC2C)c1 (stereo not given)	-1.9	x	0.2	79.7*	77.7*	0.2
COc1ccc(CN2CCN(C(=O)c3cccnc3)CC2)cc1Br	-2.4	9.4	0.5	47.3	93.6*	0.1
N#CCSc1nnc(-c2ccccc2O)n1CCc1ccccc1	-1.3	2.8	1.1	-10.0	41.4	0.6
Cc1nn(-c2ccc(F)cc2)c(C)c1NS(=O)(=O)c1ccc(Cl)cc1	-2.3	1.9	0.1	90.7*	100.0*	0
CCCCn1nnnc1SCC(=O)NCc1ccco1	-3.1	7.7	0.8	23.7	19.4	0.8
